Measurements published in PMC9574860, “Chemical Toolkit for PARK7: Potent, Selective, and High-Throughput” (Journal of Medicinal Chemistry, 2022).
The whole screen tested about 7,900 compounds, of which about 400 (5.1%) showed an effect of 50% or more. Only a selection was taken, and strong results are over-represented in it overall.

Molecular target: Parkinson's disease protein 7 (PARK7/DJ1) (human, UniProt Q99497)
Assay: primary screen, percent inhibition; read as competition with a fluorescent probe by fluorescence polarization; higher = more effect of the substance
Settings: 100 µM
Procedure: The screen was conducted using the conditions as described above in 1536-well plates (Corning 3724) with a reaction volume of 8 μL per well. The compound library containing 7887 covalent fragments was purchased at Enamine Ltd. and received as 100 mM DMSO stocks in 384 well LDV Echo plates (Labcyte LP-0200). Stock solutions of 0.26 μM PARK7 and 80 nM JYQ-107 were prepared. Using a Labcyte Echo550 acoustic dispenser, 8 nL of the DMSO stock solution of the library compounds was transferred from the source plates into the empty 1536-well screening plates to obtain a 100 μM final compound concentration. Next, PARK7 (6 μL, final concentration 0.2 μM) was dispensed using a Biotek MultiflowFX liquid dispenser and incubated for 2 h, followed by dispensing the probe JYQ-107 (2 μL, final concentration 20 nM). After 2 h incubation, the FP signal was recorded on a BMG Labtech PHERAstar plate reader (λex/em 480/520 nm). The relative loss of FP signal compared with reference controls was used to calculate the remaining enzyme activity.

Sequence of Parkinson's disease protein 7 (PARK7/DJ1) (Q99497 whole entry, looked up): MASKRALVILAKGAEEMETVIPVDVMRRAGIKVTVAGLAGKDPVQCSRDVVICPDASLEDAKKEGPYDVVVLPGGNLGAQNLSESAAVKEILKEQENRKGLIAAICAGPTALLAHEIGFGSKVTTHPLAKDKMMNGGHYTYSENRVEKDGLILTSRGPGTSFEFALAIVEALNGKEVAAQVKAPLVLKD

Row | SMILES | Inhibition % [%]
1 | CC(OS(C)(=O)=O)C(C)c1ccc2ccccc2n1.Cl (stereo not drawn) | 24.3
2 | C=CC(=O)NCc1cccc(C(=O)NC(C)(C)C)c1 | 9.53
3 | N#Cc1cc(N2CCCC2)c2ccccc2n1 | 3.59
4 | CN(c1ccccc1)S(=O)(=O)c1ccccc1S(=O)(=O)F | 96.6
5 | Cc1cc(S(=O)(=O)F)ccc1C(=O)O | 85.1
6 | O=C(CCl)Nc1ccc([N+](=O)[O-])cc1C(F)(F)F | 12.1
7 | O=C(CCl)N(Cc1ccco1)CC(F)(F)F | 11.9
8 | O=c1[nH]c(-c2cccc(S(=O)(=O)F)c2)nc2sc3c(c12)CCC3 | 88.5
9 | O=C(CCl)Nc1ccc(F)cc1 | 25.3
10 | CC1(C)OB(c2cccc3c2CCO3)OC1(C)C | 9.99
11 | O=C(CCl)Nc1nc2ccc([N+](=O)[O-])cc2s1 | 6.68
12 | O=C(CCCl)Nc1ccc2c(c1)OCO2 | 13.1
13 | N#Cc1cc(C(=O)NCC2CCc3nccn3C2)c[nH]1 (stereo not drawn) | 16.5
14 | O=S1(=O)CCCC(CCl)C1 (stereo not drawn) | -4.37
15 | O=C(CCl)N1CCc2ccccc21 | -0.66
16 | C=CC(=O)NC1CC(=O)N(CC)C1 (stereo not drawn) | 8.72
17 | C=CC(=O)N1CCc2c(F)cccc2C1 | 6.26
18 | CS(=O)C1(CNC(=O)c2cccc(S(=O)(=O)F)c2)CCC1 (stereo not drawn) | 97.3
19 | C=CC(=O)NC1CSC1(C)C (stereo not drawn) | 6.84
20 | O=C(CCl)N(C1CCCCC1)C1CCCCC1 | 4.3
21 | CC1(C)OB(c2ccnc3c(O)cccc23)OC1(C)C | 22.4
22 | COc1ccc(S(=O)(=O)n2ccc(C)n2)cc1 | 7.42
23 | CCc1ccc(CNC(=O)CCl)s1 | 4.03
24 | O=C(Nc1ccccc1)c1cccnc1S | 3.52
25 | Nc1ccc(NC(=O)Oc2ccccc2)cc1 | 11.2
26 | CCCNC(=O)C(C#N)=Cc1oc(C)nc1C | 19.4

Row | SMILES | Inhibition % [%]
27 | Cc1ccc(C=CS(=O)(=O)NCC(=O)O)cc1 | 81.7
28 | Cc1nn(-c2ccccc2)c(C)c1CNC(=O)CCl | 13.2
29 | O=C(CN1CCSC1=O)Nc1ccc(Cl)c(Cl)c1 | 0.617
30 | Cl.O=S(=O)(F)CCNc1ccc(F)cc1 | 36.8
31 | O=C1CC2(CCNCC2)N1 | 3.72
32 | Oc1ccnc(S)n1 | 2.99
33 | O=C(CCl)NCCc1ccc(F)cc1 | 26.6
34 | O=C1SCCN1CN1CCN(c2ccccc2F)CC1 | 3.81
35 | Fc1ccc(C2=NOC(CCl)C2)cc1 (stereo not drawn) | -2.86
36 | O=C(CN1CCSC1=O)N1CCN(c2ccccc2)CC1 | 5.93
37 | C=C(Cl)CSc1nc2ccsc2c(=O)n1C | 13.1
38 | Cc1ccc(C)c(Sc2ccc(NC(=O)CCl)cc2)c1 | 37
39 | O=C(CCl)c1sccc1Cl | 94.4
40 | N#CC=C1NC(=O)c2ccccc2S1 | 28.7
41 | COc1ccc(B2OC(C)(C)C(C)(C)O2)c(N)c1 | 56
42 | NC(=O)c1c(NC(=O)CCl)sc2c1CCC2 | 38.6
43 | O=S(=O)(F)c1ccc(S(=O)(=O)Nc2ncccc2Cl)cc1 | 32.9
44 | c1cc2ccc(OCC3CO3)cc2[nH]1 (stereo not drawn) | 5.75
45 | O=C(CCl)NCC(=O)c1cccs1 | 15.1
46 | O=C(CCl)N1CCOC1=O | 31.6
47 | Cc1ccc(CNC(=O)CCl)cc1 | 1
48 | O=C1OCCC1n1nnc(-c2ccc(F)cc2)n1 (stereo not drawn) | 4.53
49 | Cc1ccc(C=CS(=O)(=O)Nc2ccc(C#N)cn2)cc1 | 11.1
50 | COC(F)(F)C(F)(F)c1ccc(B2OC(C)(C)C(C)(C)O2)cc1 | 6.09
51 | O=C(CCl)NCc1ccc(F)cc1C(F)(F)F | 13.5
52 | CC1CC(Sc2nncn2-c2ccccc2F)C(=O)O1 (stereo not drawn) | 0.0122

Row | SMILES | Inhibition % [%]
53 | N#Cc1c(-c2ccccc2)nc(S)[nH]c1=O | 13.2
54 | O=C(O)[C@H]1CCCN1C(=O)C=Cc1ccccc1F | 8.2
55 | O=C(CSC(F)(F)F)Nc1cccc(S(=O)(=O)F)c1 | 99.8
56 | CC1CC(Sc2ncnc3ccccc23)C(=O)O1 (stereo not drawn) | 4.79
57 | NC(=O)c1cc(-c2ccccc2)sc1NC(=O)CCl | 79.3
58 | CC1(C)OB(c2ccc(OCCc3ccccn3)cc2)OC1(C)C | -0.0918
59 | C=CC(=O)NCC1CC2(CCC2)CO1 (stereo not drawn) | 5.74
60 | C=CC(=O)Nc1ccc(OCC)c(CO)c1 | 4.38
61 | O=C(CCl)Nc1ccc(Oc2ccccc2Cl)cc1 | 93.7
62 | Cc1ccnc(NS(=O)(=O)c2ccc(S(=O)(=O)F)cc2)c1 | 16.1
63 | N#Cc1ccc(C(=O)O)[nH]1 | 7.43
64 | CCOc1cc(C)c(C(C)C)cc1S(=O)(=O)n1ccnc1 | 6.3
65 | Cl.O=S(=O)(F)CCNc1ccc(Cl)cc1 | 66
66 | O=S(=O)(F)c1ccc2c(c1)NCC2 | 26.6
67 | C=CC(=O)NCc1nnc(C2CC2)o1 | 6.84
68 | N#CSc1ccc(NC(=O)CCl)c(F)c1 | 72
69 | C=CC(=O)N1CC(C)OC(COC)C1 (stereo not drawn) | 6.19
70 | O=C(NC1CCN(C2CCOC2=O)CC1)c1cccs1 (stereo not drawn) | 7.52
71 | Cn1nccc1NS(=O)(=O)c1cccc(S(=O)(=O)F)c1 | 89.5
72 | CC(=O)c1ccc(N2CCN(C(=O)CCl)CC2)c(F)c1 | 11
73 | COc1cc(NC(=O)CCl)c(Cl)cc1C(=O)O | 13.3
74 | CN(C)C(=O)c1ccc(CNC(=O)CCl)cc1 | 2.36
75 | c1csc(COCC2CO2)c1 (stereo not drawn) | 0.211
76 | Cc1cc(C(=O)CCl)c(C)[nH]1 | 98.2
77 | COc1ccc(C(=O)NNC(=O)CCl)cc1 | -3.11
78 | O=c1c2ccsc2ncn1CCS(=O)(=O)F | 19.7
